High-throughput results as filed in PubChem BioAssay.
Beta cell apopt = beta cell apoptosis inhibition; INS-1E cytokine-induced death, ATP luminescence, 48 h; percent of positive-control rescue, neutral wells zero; protection from apoptosis, % (concentration not given with the values); 300,000 tested, 0.8% active;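 active = Every replicate reaches about 75%, or at least half do and their mean reaches it too, limit read from the data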;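 note: 0% = cytokine-treated negative control wells and 100% = positive control rescue; higher means more ATP so stronger rescue from cytokine killing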
CSC inhib = blocks cancer stem cells | cancer stem cell-like cells viability, luminescence | inhibition, % at 7.5 µM | 300,000 tested, 1.1% active; in the data active = inhibition above about 75%; tested in HMLE shEcad cells
MPTP inh = inhibitors of mitochondrial permeability transition pore; isolated mouse mitochondria, Ca2+ swelling absorbance, 30 min; inhibition, % at 10 µM; 360,000 tested, 1.4% active;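 active = inhibition of 50% or more, scaled per plate between neutral and stimulator controls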;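 note: 0% = DMSO wells given calcium and 100% = 1 mM EGTA wells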
Gli-Sufu antag = blocks Gli-Sufu signaling in a luciferase reporter; AID 588413; Sufu-KO-LIGHT fibroblasts, Gli luciferase reporter luminescence; inhibition, % at 5 µM; 340,000 tested, 0.74% active;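 active = inhibition above about 55%, limit read from the data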;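 note: 0% = DMSO-treated cells and 100% = wells with medium but no cells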
GRIN3A LBD mod = modulators (binders) of human NR3A ligand-binding domain. NR3A LBD differential scanning fluorimetry, Tm shift; 0% = protein alone, 100% = glycine-bound protein. Tm shift relative to glycine control, % at 25 µM. 340,000 tested, 2.5% active;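 active = melting temperature shift of at least 10% of the positive control shift, at one fixed dose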
Mdm2-MdmX inh = human Mdm2/MdmX binding inhibition; 330,000 tested, 3% active; inhibition, % at 8 µM; O15151+Q00987; SaOS-2 split-luciferase Mdm2/MdmX complementation, luminescence;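 active = inhibition of at least 50% at 8 µM in the primary screen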
Mdm2 MdmX conf = confirmation of human Mdm2/MdmX interaction inhibitors; shares compounds with Mdm2-MdmX inh; Mdm2-MdmX binding, luminescent assay; inhibition, % at 8 µM; 10,000 tested, 55% active; in the data active = inhibition above about 40%
Full FLuc ctr = counter-screen for Mdm2/MdmX inhibitors: full-length luciferase | SaOS-2 full-length luciferase counterscreen, luminescence | 6,200 tested, 77% active | shares compounds with Mdm2-MdmX inh | inhibition, % at 8 µM;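 active = mean inhibition at 8 µM reaching about 37%, which flags the compound as non-specific, limit read from the data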;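 note: p53-null SaOS-2 cells with luciferase driven by a doxycycline-inducible promoter; compound on cells about two nights before reading with doxycycline added after day one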
Active calls of the source: *; · = no result shown. In the library only some 6.6% were active in any assay of this set; here they are far more common.

SMILES	Beta cell apopt	CSC inhib	MPTP inh	Gli-Sufu antag	GRIN3A LBD mod	Mdm2-MdmX inh	Mdm2 MdmX conf	Full FLuc ctr
COc1ccccc1CNC(=O)COC(=O)c1ccc(C)c(S(=O)(=O)N2CCCCC2)c1	-5.1	-7.4	1.4	0.1	0.7	-1.7	·	·
COc1ccc(OC)c(-c2csc(NC(=O)Cn3[nH]c(=O)c4ccccc4c3=O)n2)c1	22.7	13.1	-0.5	-4.5	-2.7	66.6*	83.4*	49.6*
COc1ccc(OCC(=O)Nc2cc(-c3nn(C)c(=O)c4ccccc34)ccc2N2CCOCC2)cc1	-15.3	17.3	-0.4	12.7	-1.1	66.9*	19.4	·
Cn1c(=O)n(C)c2cc(/C=N/NC(=O)c3ccc(Cl)cc3)ccc21	2.4	-15.2	0.9	-1.2	-1.2	12.2	·	·
CCOC(=O)C1=CN(Cc2cccc(F)c2)S(=O)(=O)NC1c1ccccc1 (stereo not given)	·	·	0.5	-2.7	-1.5	-3.4	·	·
Cc1cccc(C)c1NC(=O)C1c2ccccc2OCC(=O)N1Cc1ccccc1 (stereo not given)	·	·	-0.2	·	·	·	·	·
CCN(C(=O)CC(C)C)c1nnc(Cn2nnc3ccccc32)s1	9.8	7.1	0.7	24.5	-1.9	-4.8	·	·
COc1ccc2nc(C)cc(SCC(=O)N/N=C/c3ccc(O)cc3O)c2c1	77.2*	104.0*	4.3	-10.2	24.6*	55.0*	78.8*	36.6*
Cc1cccnc1NC(=O)/C=C/c1ccc2c(c1)OCO2	-12.1	1.7	1.6	-63.8	-5.4	-37.2	·	·
CCOC(=O)c1c(NC(=O)CSc2nnc(C)s2)sc2c1CCN(C)C2	5.7	-8.4	1.1	3.8	-1.5	26.3	·	·
N/C(=N\c1nc2ccccc2o1)NC(=O)c1cccc(Cl)c1	10.0	19.6	0.6	-4.2	2.9	50.7*	16.9	·
COc1ccc(-c2ccc(SCC(=O)N3CC(=O)Nc4ccccc43)nn2)cc1	2.9	-10.3	-0.3	-4.6	-3.1	-29.0	·	·
CCOc1ccccc1NC(=O)c1cc(-c2cc(OC)c(OC)c(OC)c2)nc2ccccc12	8.8	-9.1	-0.6	12.8	0.8	54.7*	29.9	·
Cc1ccc(-c2nnc(SCC(=O)Nc3ccccc3F)o2)cc1	10.7	70.3	0.9	-34.1	0.5	79.8*	67.0*	32.6
C=CCn1c(N)c(C(=O)Nc2cccc(C)c2)c2nc3ccccc3nc21	-1.5	25.0	1.9	10.0	18.2*	67.2*	20.6	·
Cc1ccc(Nc2nc(-c3ccc(S(=O)(=O)N4CCCC4)cc3)cs2)cc1C	·	-5.8	4.1	15.8	8.2	-1.7	·	·
CC1CN(C(=O)COC(=O)c2cncc(Br)c2)CC(C)O1 (stereo not given)	·	·	1.4	·	·	·	·	·
CCc1ccc(S(=O)(=O)Nc2cc3c(cc2C)n(C)c(=O)n3C)cc1	56.4	33.6	11.8	65.2*	-0.5	57.9*	55.0*	59.5*
C=CC[C@H](CC(=O)NCCO)C(=O)N[C@H](COC(=O)[C@@H](CC=C)Cc1ccc(F)cc1)Cc1ccccc1	-8.0	·	-0.4	5.8	3.1	-24.4	·	·
COc1cc(NC(=O)c2cc(-c3ccc4c(c3)OCO4)on2)cc(OC)c1OC	-4.4	53.7	-1.2	12.0	-0.3	59.9*	42.0*	39.8*
O=C(C1CC1)N1c2ccccc2Sc2ccccc21	1.3	71.1	0.3	5.0	-1.2	61.4*	55.4*	75.0*
CCOC(=O)C1(Cc2ccccc2C)CCCN(C(=O)c2ccc(CSC)o2)C1 (stereo not given)	-4.6	-4.4	-1.1	-14.6	0.7	-1.7	·	·
CC1c2cc3c(cc2CCN1C(=O)c1cccc(Cl)c1)OCCCO3 (stereo not given)	6.2	36.4	5.8	12.7	5.0	56.7*	44.2*	62.0*
Cc1nc(Nc2nc(-c3ccccc3)cc(=O)[nH]2)nc2ccccc12	3.1	·	-1.2	-19.2	5.7	68.2*	45.0*	70.3*
CCOc1cccc(/C=N/NC(=O)c2ccc3c(c2)OCCO3)c1O	91.6*	27.7	-1.4	36.7	-10.2	56.0*	43.0*	45.3*
